This is an account of results in PubChem BioAssay (NCI).

Test [1] is described as follows: NCI Yeast Anticancer Drug Screen. Data for the rad50 strain (AID 155).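 Also: 0% = growth of vehicle-only cultures of the same strain.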 The conditions noted are these: S. cerevisiae rad50 strain growth inhibition, active compounds read high. The gist of the method: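 Relative growth inhibition (compound vs vehicle) was measured in yeast with a defined repair-gene alteration.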
Test [2] is described as follows: NCI Yeast Anticancer Drug Screen. Data for the mec2-1 strain (AID 157). The conditions noted are these: S. cerevisiae mec2-1 strain, active compounds read high. A digest of the protocol:
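Using mec2-1 yeast: add compound, measure growth, express inhibition versus vehicle-treated cultures.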

A short description of test [3]: NCI Yeast Anticancer Drug Screen. Data for the sgs1 mgt1 strain (AID 161).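 Also: 0% = growth of cultures given vehicle only.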 The conditions noted are these: S. cerevisiae sgs1 mgt1 strain, active compounds read high. The gist of the method: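 Percent growth inhibition was derived by comparing compound-exposed mutant yeast with vehicle-exposed cultures. The strain carries alterations in DNA damage repair.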
The nature of test [4]: NCI Yeast Anticancer Drug Screen. Data for the cln2 rad14 strain (AID 165).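 Also: 0% = growth equal to vehicle treated cultures.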 Particulars: S. cerevisiae cln2 rad14 strain, active compounds read high. The gist of the method: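 Yeast strain cln2 rad14, bearing defects in cell cycle control and DNA repair, serves as the test system; values reflect growth inhibition compared with vehicle.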
A short description of test [5]: NCI Yeast Anticancer Drug Screen. Data for the bub3 strain (AID 167). The conditions noted are these: S. cerevisiae bub3 mutant strain, active compounds read high. A digest of the protocol: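 Screening used yeast with an engineered genetic alteration affecting cell cycle control. Compound-exposed cultures were compared with vehicle cultures, and reduced growth was taken as inhibition.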

Test [6] can be described thus: NCI Yeast Anticancer Drug Screen. Data for the mlh1 rad18 strain (AID 175). The conditions noted are these: S. cerevisiae mlh1 rad18 strain growth inhibition, active compounds read high. A digest of the protocol: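 Steps: expose repair-defective yeast to compound; measure growth; express inhibition against vehicle-treated controls.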
Setting [7] is: at 5.0 µM (retest, dose inferred, filed as 0.5).
[8] abbreviates: at 50.0 µM (retest, dose inferred, filed as 5.0).

About 79,000 compounds went through this panel and 15% of them were active in at least one assay; those are over-represented in the sample as a whole. Unmarked numbers belong to inactive results. The source made the active and inactive calls. Rule as the data show it: active = growth inhibition above about 70%; inactive = the rest.

In the case of `C/C(=C/C(=O)/C=C/c1ccccc1)c1c(C)[nH]c2ccccc12`, the growth inhibition in test [1] (setting [7]) is -24%; in test [1] (setting [8]), -3%; in test [1] (at 50.0 µM) it was 4.3%; in test [2] (setting [7]), -17%; in test [2] (setting [8]) it was 3%; in test [2] (at 50.0 µM), -19.1%. Also, the growth inhibition was -6% in test [3] (setting [7]); -4% in test [3] (setting [8]); -7.4% in test [3] (at 50.0 µM); 1% in test [4] (setting [7]); -6% in test [4] (setting [8]); 34.4% in test [4] (at 50.0 µM). Further, the growth inhibition in test [5] (setting [7]) was 0%; in test [5] (setting [8]) it was 1%; in test [5] (at 50.0 µM), 81.9% (active); in test [6] (setting [7]), 4%; in test [6] (setting [8]), 16%; in test [6] (at 50.0 µM) it was -0.4%.
Consider `O=C1C(=O)c2ccc(Br)cc2C(O)=C1C(c1ccccc1)c1ccccc1`, for which the growth inhibition in test [1] (setting [7]) was 29%; in test [1] (setting [8]), 60%; in test [1] (at 50.0 µM) it was 25.6%; in test [2] (setting [7]) it was 28%; in test [2] (setting [8]) it was 70% (active); in test [2] (at 50.0 µM), 30.5%. Also, the growth inhibition in test [3] (setting [7]) was 4%; in test [3] (setting [8]), 74% (active); in test [3] (at 50.0 µM) it was 7.4%; in test [4] (setting [7]) it was 24%; in test [4] (setting [8]) it was 63%; in test [4] (at 50.0 µM) it was 14.2%. For the same compound, the growth inhibition in test [5] (setting [7]) was 36%; in test [5] (setting [8]), 70% (active); in test [5] (at 50.0 µM), 21.2%; in test [6] (setting [7]), 28%; in test [6] (setting [8]) it was 69%; in test [6] (at 50.0 µM), 32.5%.
For the compound `COc1ccc2cc3c4cc(OC)c(OC)cc4ccn3c2c1`, the growth inhibition in test [1] (setting [7]) is 3%; in test [1] (setting [8]) it was 65%; in test [1] (at 50.0 µM) it was 33.1%; in test [2] (setting [7]), -1%; in test [2] (setting [8]) it was 58%; in test [2] (at 50.0 µM), 15.3%. In addition, the growth inhibition in test [3] (setting [7]) was 16%; in test [3] (setting [8]), 81% (active); in test [3] (at 50.0 µM), 62.4%; in test [4] (setting [7]), 5%; in test [4] (setting [8]), 71% (active); in test [4] (at 50.0 µM) it was 80% (active). For the same compound, the growth inhibition was -1% in test [5] (setting [7]); 84% (active) in test [5] (setting [8]); 24.2% in test [5] (at 50.0 µM); 12% in test [6] (setting [7]); 88% (active) in test [6] (setting [8]); 91.5% (active) in test [6] (at 50.0 µM).
Take `CC(C)(C)C(=O)OC(N)/C=C/c1ccccc1` (configuration not stated): the growth inhibition in test [1] (setting [7]) was 21%; in test [1] (setting [8]) it was 24%; in test [1] (at 50.0 µM) it was 1.75%; in test [2] (setting [7]), 15%; in test [2] (setting [8]), 16%; in test [2] (at 50.0 µM), -10.2%. The growth inhibition in test [3] (setting [7]) is 13%; in test [3] (setting [8]) it was -36%; in test [3] (at 50.0 µM), 78.8% (active); in test [4] (setting [7]) it was 14%; in test [4] (setting [8]) it was -52%; in test [4] (at 50.0 µM), 36.7%. Further, the growth inhibition was 7% in test [5] (setting [7]); -24% in test [5] (setting [8]); 82.7% (active) in test [5] (at 50.0 µM); 23% in test [6] (setting [7]); 24% in test [6] (setting [8]); -19.9% in test [6] (at 50.0 µM).
For the compound `O=C(NC1=C(Cl)C(=O)c2ccccc2C1=O)C(=O)C(C(=O)c1ccc2ccccc2c1)C1OC(=O)c2ccccc21` (configuration not stated), the growth inhibition in test [1] (setting [7]) was 33%; in test [1] (setting [8]) it was 85% (active); in test [1] (at 50.0 µM) it was 89.8% (active); in test [2] (setting [7]), 16%; in test [2] (setting [8]) it was 59%; in test [2] (at 50.0 µM) it was 63.5%. For the same compound, the growth inhibition in test [3] (setting [7]) was 30%; in test [3] (setting [8]), 98% (active); in test [3] (at 50.0 µM), 88.5% (active); in test [4] (setting [7]) it was 20%; in test [4] (setting [8]), 95% (active); in test [4] (at 50.0 µM), 88.1% (active). The growth inhibition was 22% in test [5] (setting [7]); 99% (active) in test [5] (setting [8]); 85.3% (active) in test [5] (at 50.0 µM); 26% in test [6] (setting [7]); 83% (active) in test [6] (setting [8]); 88.8% (active) in test [6] (at 50.0 µM).
In the case of `C/C(=N/NC(N)=O)C1CC(CCC2([N+](=O)[O-])CCC(C)(O)C(/C(C)=N\NC(N)=O)C2)([N+](=O)[O-])CCC1(C)O` (configuration not stated), the growth inhibition in test [1] (setting [7]) is 5%; in test [1] (setting [8]) it was -5%; in test [1] (at 50.0 µM) it was 10.6%; in test [2] (setting [7]) it was 4%; in test [2] (setting [8]), 0%; in test [2] (at 50.0 µM), 14.1%. The growth inhibition in test [3] (setting [7]) is 3%; in test [3] (setting [8]) it was -1%; in test [3] (at 50.0 µM), -6.4%; in test [4] (setting [7]) it was 5%; in test [4] (setting [8]), -7%; in test [4] (at 50.0 µM) it was 9.6%. In addition, the growth inhibition in test [5] (setting [7]) was 7%; in test [5] (setting [8]) it was -3%; in test [5] (at 50.0 µM), 96.7% (active); in test [6] (setting [7]) it was 1%; in test [6] (setting [8]) it was 3%; in test [6] (at 50.0 µM), 2.1%.
Turning to `NCCCNCc1c2ccccc2c(CNCCCN)c2ccccc12`, the growth inhibition is 6% in test [1] (setting [7]); 6% in test [1] (setting [8]); 10.7% in test [1] (at 50.0 µM); -7% in test [2] (setting [7]); -7% in test [2] (setting [8]); 43.4% in test [2] (at 50.0 µM). In addition, the growth inhibition in test [3] (setting [7]) was 1%; in test [3] (setting [8]) it was 1%; in test [3] (at 50.0 µM) it was 58.9%; in test [4] (setting [7]), 24%; in test [4] (setting [8]), 24%; in test [4] (at 50.0 µM), 56.1%. The growth inhibition in test [5] (setting [7]) was 15%; in test [5] (setting [8]), 15%; in test [5] (at 50.0 µM) it was 33.8%; in test [6] (setting [7]), 4%; in test [6] (setting [8]), 4%; in test [6] (at 50.0 µM), 74.5% (active).
For the compound `C=C1C2Oc3ccccc3C1N(c1ccccc1)O2` (configuration not stated), the growth inhibition is 9% in test [1] (setting [7]); 23% in test [1] (setting [8]); 35% in test [1] (at 50.0 µM); 8% in test [2] (setting [7]); 35% in test [2] (setting [8]); 19.9% in test [2] (at 50.0 µM). Further, the growth inhibition was 4% in test [3] (setting [7]); 62% in test [3] (setting [8]); 66% in test [3] (at 50.0 µM); 4% in test [4] (setting [7]); 24% in test [4] (setting [8]); 39.1% in test [4] (at 50.0 µM). Moreover, the growth inhibition was 1% in test [5] (setting [7]); 26% in test [5] (setting [8]); 9.45% in test [5] (at 50.0 µM); 5% in test [6] (setting [7]); 35% in test [6] (setting [8]); 70.5% (active) in test [6] (at 50.0 µM).
As for `CN(C)C(=O)Nc1ccc(Cc2ccc(NC(=O)N(C)C)cc2)cc1`, the growth inhibition was -6% in test [1] (setting [7]); -32% in test [1] (setting [8]); -3% in test [1] (at 50.0 µM); -29% in test [2] (setting [7]); -32% in test [2] (setting [8]); -13.2% in test [2] (at 50.0 µM). The growth inhibition in test [3] (setting [7]) is -13%; in test [3] (setting [8]) it was -8%; in test [3] (at 50.0 µM), 27.6%; in test [4] (setting [7]), 5%; in test [4] (setting [8]), -4%; in test [4] (at 50.0 µM), 3.65%. The growth inhibition is -19% in test [5] (setting [7]); -20% in test [5] (setting [8]); 7.95% in test [5] (at 50.0 µM); -33% in test [6] (setting [7]); -56% in test [6] (setting [8]); -0.15% in test [6] (at 50.0 µM).
